PubChem BioAssay
A number with no mark means an inactive call. No rule for the calls is given here.

What follows are compounds tested against Pantothenate synthetase (Mycobacterium tuberculosis (strain ATCC 25618 / H37Rv)) (UniProt P9WIL5) (assay: Recombinant Mtb pantothenate synthetase (PanC) inhibitors, coupled enzyme, confirmatory (AID 375;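 also: 0% = full reaction with vehicle and 100% = no enzyme background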)). Conditions: coupled enzyme assay; at 10 µM, active compounds read high.
Sequence of Pantothenate synthetase (Mycobacterium tuberculosis (strain ATCC 25618 / H37Rv)) (P9WIL5 whole entry, looked up): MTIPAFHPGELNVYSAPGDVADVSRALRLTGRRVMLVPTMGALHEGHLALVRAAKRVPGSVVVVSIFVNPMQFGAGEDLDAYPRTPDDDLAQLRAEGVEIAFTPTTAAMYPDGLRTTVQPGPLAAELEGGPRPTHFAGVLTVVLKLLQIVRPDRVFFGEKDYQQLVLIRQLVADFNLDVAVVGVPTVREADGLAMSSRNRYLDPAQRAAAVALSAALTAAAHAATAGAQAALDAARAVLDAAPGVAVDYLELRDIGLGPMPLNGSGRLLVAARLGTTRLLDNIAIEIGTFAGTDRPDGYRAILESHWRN

SMILES	inhibition [%]
CCCS(=O)(=O)N1CCCC(C(=O)NC2CCCC(C)C2C)C1 (centres undefined)	0
CC(=O)c1cc(C#N)c(SCC(=O)OC(C)C)nc1C	4
CN1CCN(Cc2nc3c(c(=O)[nH]c(=O)n3C)n2CCc2ccccc2)CC1	0
COCCCNC(=O)C1CCCN(C(=O)Nc2ccc(OC)cc2)C1 (centres undefined)	2
NS(=O)(=O)c1cc2c(cc1Cl)NC=NS2(=O)=O	3
CNC(=O)c1ccsc1NC(=O)CN1C(=O)CCC1=O	0
Cc1ccc(C(=O)N2CCCC(c3nc4c(nnn4Cc4ccccc4)c(=O)[nH]3)C2)cc1 (centres undefined)	1
COCCNC(=O)CCc1nc(-c2ccccc2)no1	0
COc1ccc(N2CCN(CCCNC(=O)C3(S(=O)(=O)c4ccc(Cl)cc4)CC3)CC2)cc1	0
CCc1ccc2oc(-c3cc(N)ccc3Cl)nc2c1	2
O=C(NCCN1C(=O)C2C3C=CC(C3)C2C1=O)N1CCCCC1 (centres undefined)	0
O=C(C1CCCCC1)N1CC(=O)N2CCc3ccccc3C2C1 (centres undefined)	3
COc1ccccc1S(=O)(=O)Cc1ccc(C(=O)N2CCN(c3ccc(C)cc3)C(C)C2)o1 (centres undefined)	13
COc1cccc(C(=O)OCn2nnc3ccccc3c2=O)c1	0
CN1[C@@H]2CC(OC(=O)[C@H](CO)c3ccccc3)C[C@H]1[C@@H]1O[C@@H]12 (some centres undefined)	0
COC(=O)c1c(N)sc(C(=O)N2CCOCC2)c1C	0
C[C@H](NC(=O)Nc1cccc(C(F)(F)F)c1)C(=O)O	0
Cc1cccc(OCCNC(=O)c2ncn[nH]2)c1	0
COCC(=O)N(Cc1ccc(OC)cc1)Cc1nc2ccccc2c(=O)[nH]1	0
COc1ccc(Cl)cc1NC(=O)c1oc(C)nc1C	4
CC(=O)N1CCc2cc(S(=O)(=O)CCC(=O)Nc3cccc(F)c3)ccc21	0
Cc1ccc(-c2nnc(N(C)C(=O)c3ccccn3)s2)cn1	0
O=C(CCCN1C(=O)c2ccccc2C1=O)Oc1ccc(F)cc1	1
c1coc(CN2CN=C(Nc3nc4ccccc4s3)NC2)c1	0
